# Test results as given in PubChem BioAssay (NCI).
# The panel holds about 83,000 compounds, 20% with a hit somewhere; the sample as a whole holds those more often.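 Activity criterion: percent growth below 10, measured after cells in 96-well plates were exposed to a single compound concentration for 48 hours.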 A number with no mark means an inactive call. Activity calls are given as the source filed them.
# Tested on: HL-60(TB) leukemia
# Test: NCI-60 one-dose screen, 48 h (100 = growth as untreated, 0 = no growth, -100 = all killed)
# Conditions: 10 µM unless noted
row,SMILES,growth
1,C=C(C)[C@@H]1CC[C@]2(COC(=O)c3ccccc3C(=O)O)CC[C@]3(C)[C@H](CC[C@@H]4[C@@]5(C)CC[C@H](OC(=O)c6ccccc6C(=O)O)C(C)(C)[C@@H]5CC[C@]43C)[C@@H]12,37.8% [100 µM]
2,CC(=O)OCCc1ccccc1,92%
3,Nc1ccc(C(=O)/C=C/c2ccccc2)cc1,27.4%
4,COc1cc([C@@H]2c3cc4c(cc3C(OC3O[C@@H]5COC(C)O[C@H]5[C@H](O)[C@H]3O)C3COC(=O)[C@@H]32)OCO4)cc(OC)c1O (stereo partly specified),-2.39% (active)
5,COc1ccc2c(c1)C/C(=C\c1cc(-c3ccc4c(c3)OCO4)n[nH]1)C2=O,88.3%
6,Cc1ccc(C)n1/C=C/n1c(C)ccc1C,128%
7,N#C/C(=C\c1cn(Cc2ccccc2)c2ccccc12)C(=O)Nc1ncc(Cc2ccccc2Cl)s1,93.1%
8,COc1ccc(C(=O)OC2C(OC3C(O)COC(O[C@H]4C[C@H]5[C@@H]6CC=C7C[C@@H](O)CC[C@]7(C)[C@H]6CC[C@]5(C)[C@H]4[C@H](C)C(=O)CCC(C)C)C3OC(C)=O)OCC(O)C2O)cc1 (stereo partly specified),-40.7% (active)
9,C=C1C(=O)O[C@H]2[C@H]1CC/C(COC(=O)CSCSCC(=O)OC/C1=C/CC[C@@]3(C)O[C@H]3[C@H]3OC(=O)C(=C)[C@@H]3CC1)=C\CC[C@@]1(C)O[C@@H]21,-53.9% (active)
10,O=C(O)c1ccc2c(c1)C(=O)c1ccccc1C2=O,102%
11,CC(=O)NNC(=S)N/C=C/c1c(C)ccc([N+](=O)[O-])c1[N+](=O)[O-],99.9%
